Assay results as given in publication PMC5540273 (PLoS ONE, 2017).

System: CDK2
Conditions: concentration: 1 μM,replicates: in singlicate; n = 1
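Also: KINOMEscan kinase panel screen.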

Row | Compound | %Inh [%]
1 | C[C@H]1Oc2cc(cnc2N)-c2c(nn(C)c2C#N)CN(C)C(=O)c2ccc(F)cc21 | 21
2 | Cc1occc1-c1nc(N)c(OC[C@@H](N)Cc2c[nH]c3ccccc23)cc1-c1cc2c(C)n[nH]c2cn1 [GSK1660450] | 0
3 | Cc1ccc2c(-c3ccncc3)c(-c3ccc(F)cc3)nn2c1.Cl [GW461484] | 0
4 | CCN(CC)CCCCNc1ncc2cc(-c3c(Cl)cccc3Cl)c(NC(=O)NC(C)(C)C)nc2n1 | 8
5 | CCN(CC)CCOc1ccc(Nc2ncc3cc(-c4c(Cl)cccc4Cl)c(=O)n(C)c3n2)cc1 [SB-601273] | 7
6 | NC(=O)c1cc(-c2ccccc2)cc2c(C3CCNCC3)c[nH]c12 [GSK301362] | 0
7 | CCn1c(-c2nonc2N)nc2c(C#CC(C)(C)O)nc(OCCN)cc21.Cl.Cl [GSK902056] | 0
8 | O=C(NCCNc1ccnc(NCc2ccc(F)cc2)n1)c1cc2ccccc2s1 [GSK1379944] | 68
9 | Cl.Oc1cc(-c2nc(-c3ccccc3)[nH]c2-c2ccncc2)ccc1Cl [SB-386023] | 4
10 | COc1ccc(C[C@@H](CN)NC(=O)c2cc(Br)c(-c3ccnc4[nH]ccc34)s2)cc1.Cl.Cl [GSK1389063] | 6
11 | Cl.Cl.NC[C@H](CC1CCCCC1)NC(=O)c1cc(Br)c(-c2ccnc3[nH]ccc23)s1 [GSK1581427] | 0
12 | CN(C)CCOc1ccc(-c2cc(-c3c[nH]nc3-c3ccccn3)ccn2)cc1 [GW835314] | 1
13 | C[C@@H](Oc1cc(-c2cnn(C3CCNCC3)c2)cnc1N)c1c(Cl)ccc(F)c1Cl | 11
14 | Nc1nc(Nc2ccccc2)cc(-c2ccc3c(N)n[nH]c3c2)n1 [GSK2225749] | 0
